# Reference: PubChem BioAssay (Tox21)
# Results filed as inconclusive are left out. Calls of active or inactive are those of the source. Calls come from the whole dose curve; as a rule, active = well fitted inhibition curve with a large enough effect in the repeat runs; inconclusive = weak or mixed curves; inactive = no such curve, though single readings can be large or run the other way.
# Target: Aromatase (Homo sapiens) (UniProt P11511)
# Assay: qHTS assay to identify aromatase inhibitors (AID 743083); note: nearly all actives have a fitted effect of over 55% in size
# Conditions: MCF-7 aro ERE, testosterone-driven ERE luciferase, 24 h; series mostly up to 70.3 µM
# Aromatase (Homo sapiens), sequence (P11511 whole entry, looked up): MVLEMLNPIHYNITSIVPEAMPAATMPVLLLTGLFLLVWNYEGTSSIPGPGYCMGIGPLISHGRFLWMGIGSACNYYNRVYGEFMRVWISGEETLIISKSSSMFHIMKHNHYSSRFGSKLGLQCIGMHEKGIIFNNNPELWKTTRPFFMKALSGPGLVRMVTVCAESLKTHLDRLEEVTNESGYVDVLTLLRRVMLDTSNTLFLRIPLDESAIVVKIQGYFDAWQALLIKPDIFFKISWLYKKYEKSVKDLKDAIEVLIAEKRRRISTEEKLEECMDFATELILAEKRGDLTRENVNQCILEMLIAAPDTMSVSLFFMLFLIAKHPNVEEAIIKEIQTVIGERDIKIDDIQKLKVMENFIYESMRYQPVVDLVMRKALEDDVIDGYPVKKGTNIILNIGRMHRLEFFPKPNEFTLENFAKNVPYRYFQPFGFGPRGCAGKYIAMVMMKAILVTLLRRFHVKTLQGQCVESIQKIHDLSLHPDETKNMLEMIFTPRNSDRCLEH
row,Compound,outcome
1,Cc1ccc(-c2ncc(Cl)cc2-c2ccc(S(C)(=O)=O)cc2)cn1,inactive
2,CO[C@@]1(NC(=O)CSC[C@@H](N)C(=O)O)C(=O)N2C(C(=O)O)=C(CSc3nnnn3C)CS[C@@H]21,inactive
3,CCCc1nn(C)c2c(=O)[nH]c(-c3cc(S(=O)(=O)N4CCN(C)CC4)ccc3OCC)nc12,inactive
4,CCCCN1C=CN(C)C1,inactive
5,CC(C)[C@H]1CC[C@@H](C)CC1=O,inactive
6,CCN1CCOCC1,inactive
7,COc1cccc(OC)c1C(=O)N[C@@H]1C(=O)N2[C@@H]1SC(C)(C)[C@@H]2C(=O)O,inactive
8,COc1ccccc1OCC1CNC(=O)O1 (stereo not given),inactive
9,CCCCOCCOC(=O)CCCCCCCCC(=O)OCCOCCCC,inactive
10,COc1ccnc(CS(=O)c2nc3cc(OC(F)F)ccc3[nH]2)c1OC (stereo not given),inactive
11,NCCCC[C@H](N[C@@H](CCc1ccccc1)C(=O)O)C(=O)N1CCC[C@H]1C(=O)O,inactive
12,CC[N+](C)(CC)CCOC(=O)C1c2ccccc2Oc2ccccc21,inactive
13,C[C@H]1[C@H](NC(=O)/C(=N/OC(C)(C)C(=O)O)c2csc(N)n2)C(=O)N1S(=O)(=O)O (stereo in doubt),inactive
14,CCOCC(C)O (stereo not given),inactive
15,CC12CCC(C(=O)C1=O)C2(C)C (stereo not given),inactive
16,CN(C)CCCN(C)CCCN(C)C,inactive
17,CCCCS(=O)(=O)N[C@@H](Cc1ccc(OCCCCC2CCNCC2)cc1)C(=O)O,inactive
18,O=C(O)CNC(=O)c1ccc(CO)o1,inactive
19,C=CCOCC(O)CO (stereo not given),inactive
20,CC(C)(CCC(=O)O)C(=O)O,inactive
